# Only some compounds are listed: those with a hit (about 5.4% of all), similar ones and a draw of the others.
# VP16 counter: counter-screen for ROR gamma inhibitors: Gal4-VP16 reporter; 3.5% of 310,000 active; Potency, µM (doses to about 53.6 µM), inactives show at the highest dose activity, negative = inhibition, most hits filed as inhibitors; AID 2546; Drosophila S2 Gal4-VP16 UAS-luciferase, luminescence, 20 h;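 note: Gal4-VP16 expression switched on by copper sulfate through the metallothionein promoter; potency is the fitted concentration of half-maximal effect; % is set by controls: 0 for no effect and ±100 for the full control effect; nearly all actives have a fitted effect of over 50% in size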
# p53 reactivator: re-activators of mutant p53 | AID 504706 | H1299 p53-A138V BP100-luciferase reporter, luminescence, 24 h | Potency, µM (top dose mostly 92.2 µM), without a hit: at the highest dose activity change, positive = activation, most hits filed as activators | 0.063% of 320,000 active; note: potency is the fitted concentration of half-maximal effect; % of control where 0% means no effect; nearly all actives have a fitted effect of over 45% in size
#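 p53-null H1299 cells stably carrying temperature-sensitive p53-A138V and a BP100-luciferase reporter were pinned with compounds (4-point, 1:5 series) and held 24 hrs at 37 deg C. Luminescence was read 10 min after detection reagent.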
# Six1-Eya2 inh: Six1/Eya2 interaction inhibition; Q15475+O00167; AlphaScreen GST-Six1/His-Eya2 binding, biochemical; active compounds read low; activity change, % (test concentration not listed); 0.56% of 360,000 active; AID 651725; in the data active = activity change below about -65%; inconclusive = mostly about -30% to -63%; note: % is set by controls: 0 for no effect and ±100 for the full control effect
#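 AlphaScreen with GST-Six1 and His-Eya2 (5X mix: 250 nM and 500 nM), glutathione donor and nickel acceptor beads; buffer 50 mM Tris pH 8.0, 300 mM NaCl, 1 mM TCEP; 1 h at 37 C in the dark.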
# CtBP-E1A blk: blocks the CtBP interaction with E1A; AlphaScreen GST-E1A/His-CtBP binding, 1536-well; active compounds read low; AID 651724; 0.49% of 340,000 active; activity change, % (concentration not given with the values); in the data active = activity change below about -65%; inconclusive = mostly about -30% to -63%; note: % is set by controls: 0 for no effect and ±100 for the full control effect
#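 AlphaScreen with 125 nM GST-E1A and 125 nM His-CtBP (5X stocks) in Tris pH 8.0, 300 mM NaCl, BSA, Tween 20, TCEP. Compounds preincubated 2 h at 37 deg C, then glutathione donor/nickel acceptor beads added for 1 h at 37 deg C in dark.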
# RORgamma inh: inhibitors of mouse ROR gamma transcriptional activity. Potency, µM (doses to about 53.6 µM), inactives show at the highest dose activity change, negative = inhibition, actives largely listed as inhibitors. 5.4% of 310,000 active. Drosophila S2 Gal4-RORgamma UAS-luciferase reporter, 20 h. AID 2551. P51450; note: potency is the fitted concentration of half-maximal effect; % is set by controls: 0 for no effect and ±100 for the full control effect; nearly all actives have a fitted effect of over 60% in size
#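 Using a luciferase readout, inhibitors were identified by reduced reporter activity in Drosophila cells coexpressing a copper-inducible Gal4–ROR gamma fusion and UAS-driven Photinus luciferase, incubated 20 hr after 700 uM copper sulfate.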
# Starred values were filed as active, the others as inactive; ? = inconclusive; · = not tested or not shown. Unless noted, calls come from the whole dose curve; as a rule, active = well fitted curve in the direction sought with a large enough effect; inconclusive = small, poorly fitted or top-dose-only effect, or another doubt; inactive = no such curve, though single readings can be large; an effect the other way counts as inactive or inconclusive.
SMILES,VP16 counter,p53 reactivator,Six1-Eya2 inh,CtBP-E1A blk,RORgamma inh
COc1ccc(-n2nnnc2S(=O)(=O)CC(=O)N2CCCCC2)cc1,4.47µM*,-21.7%,3.2,-0.5,2.82µM*
S=C(Nc1ccccc1)Nc1nc2ccccc2n1CCOc1ccc(Br)cc1,2.24µM*,22.4µM*,-11.7,4.1,1.78µM*
CCc1cccc(C)c1NC(=S)N(CCOC)C(C)c1ccco1 (stereo unspecified),-0.3%,-0.2%,-2.2,0.2,10µM*
COc1ccc(N(CC(=O)NCc2ccc(C)cc2)S(=O)(=O)c2c(C)noc2C)cc1,-3.8%,-0.2%,-0.7,3.4,-2.4%
CC(=O)N1CCC2(CC1)C/C(=N\NC(=S)Nc1ccccc1F)c1cc(O)ccc1O2,-5.0%,-0.5%,-12.6,-11.6,12.6µM*
COc1ccc(/C=C/C(=O)NC(=S)N2CCSCC2)cc1,12.6µM*,10.9%,-3.7,-12.7,3.55µM*
O=C(Nc1ccc2c(c1)OCCO2)C1CC(c2ccccc2Cl)=NO1 (stereo unspecified),13.3%,-4.1%,-1.6,3.4,-26.8%
O=C(O)/C=C/c1cnn(-c2ccccc2)c1,14.1µM*,-7.0%,1.2,2.2,7.94µM*
O=C(NC(=S)N1CCCc2ccccc21)c1ccc([N+](=O)[O-])cc1,6.31µM*,16.0%,?,10.2,?
COc1ccccc1C(=O)Nc1nc(-c2ccc(S(=O)(=O)N3CCOCC3)cc2)cs1,3.16µM*,-8.7%,?,?,-22.3%
COc1ccc(-n2c(COc3ccc(C)cc3)n[nH]c2=S)cc1,7.08µM*,3.5%,5.5,·,5.62µM*
Cc1cccc(N2CCN(C(=O)c3[nH]c(C(F)(F)F)nc3-c3ccccc3)CC2)c1C,·,·,-2.0,6.9,·
Cc1cc(-c2ccccc2)nc(N/N=C/c2ccccc2)n1,?,16.2%,1.8,-0.3,14.1µM*
C/C(CC(=O)N1CCN(C=O)CC1)=N\NC(=O)c1cccc([N+](=O)[O-])c1,-19.7%,5.6%,9.6,0.0,-28.1%
Cc1cccc(NC(=S)NC(=O)Cc2ccccc2)c1C,4.47µM*,15.8%,-5.2,-10.3,3.98µM*
CC(C)Cn1c(/C=N/Nc2nc3ccccc3[nH]2)nc2ccccc21,1.12µM*,?,-2.7,3.1,1.78µM*
CCn1c(=O)c(C(=O)NCCc2ccc(OC)c(OC)c2)c(O)c2ccccc21,-2.7%,-6.6%,-5.2,·,-16.4%
O=C(c1ccccc1)c1c(-c2ccccc2)[nH]n(-c2ccccc2)c(=O)c1=O,·,·,5.3,6.8,·
Oc1[nH]c2ccc(Br)cc2c1N=NC(=S)NCC1CCCO1 (stereo unspecified),?,0.3%,-3.6,12.3,1.41µM*
CCCCCCCCC1CO1 (stereo unspecified),-2.2%,·,·,·,-0.6%
Cc1cc(C)c2nc(NNC(=O)c3ccc(S(=O)(=O)N4CCc5ccccc5C4)cc3)sc2c1,3.16µM*,?,-1.1,-17.9,1.58µM*
CN(C)c1ccc(/C=C/c2cccc[n+]2[O-])cc1,-5.6%,7.7%,0.0,5.1,-23.7%
N#CC1=C(S)N(c2ccccc2)C(c2ccc(-c3cc(Cl)ccc3Cl)o2)NC1=O (stereo unspecified),?,17.9%,-2.1,-4.0,12.6µM*
Oc1cccc(-c2nc3ccccc3s2)c1,10µM*,?,-18.8,-7.5,?
C=CCn1c(COc2ccccc2)nnc1SC(C)C(=O)N/N=C/c1cc(Cl)ccc1O (stereo unspecified),?,?,?,?,12.6µM*
SMILES,VP16 counter,p53 reactivator,Six1-Eya2 inh,CtBP-E1A blk,RORgamma inh
O=C(NCc1ccc(F)cc1F)Nc1cnccc1C(F)(F)F,-4.9%,-7.9%,-7.3,·,-8.6%
O=C(CN1CCN(C(=O)CN2C(=O)NC3(CCCC3)C2=O)CC1)Nc1cccc(F)c1,·,-6.8%,1.9,3.2,·
O=C(Nc1cccc(Cn2cccn2)c1)c1cc2c(s1)CCCC2,-13.2%,26.2%,-0.1,-2.5,1.3%
COc1ccc(/C=N/NC(=O)c2[nH]c3ccc(Br)cc3c2-c2ccccc2)c(C(=O)O)c1OC,-15.1%,7.8%,?,?,-10.5%
O=C(CN1C2=NCCN2c2ccccc21)C12CC3CC(CC(C3)C1)C2,-27.6%,-0.1%,-4.0,-0.8,15.8µM*
O=C(NNc1nc(-c2ccc(Cl)cc2)cs1)c1ccco1,5.01µM*,?,-1.5,-5.0,3.98µM*

# Source: PubChem BioAssay
